From PubChem
A selection: hits, their analogues and other compounds. The true share with any hit is near 7.6%.
VP16 counter: VP16 counterscreen qHTS for inhibitors of ROR gamma transcriptional activity; Potency, µM (series often up to 53.6 µM), hits mostly inhibitors; 310,000 compounds, 3.5% hits; Drosophila S2 Gal4-VP16 UAS-luciferase, luminescence, 20 h;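 note: Gal4-VP16 expression switched on by copper sulfate through the metallothionein promoter; nearly all actives have a fitted effect of over 50% in size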
ELG1 DNA repair: qHTS screen for small molecules that inhibit ELG1-dependent DNA repair in human embryonic kidney (HEK293T) cells expressing luciferase-tagged ELG1; HEK293T ELG1-luciferase reporter, luminescence, 16 h; DNA damage induced by 5-fluorouridine; AID 504467, 2011; Potency, µM (doses to about 46.1 µM), most hits filed as inhibitors; 330,000 compounds, 2.3% hits; note: nearly all actives have a fitted effect of over 55% in size
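In this reporter screen, reduction of luminescence relative to DMSO vehicle indicated activity. Compounds and 5-fluorouridine were added together to 2,000 cells per well, incubated for 16 hr at 37 °C, then developed with ONE-Glo.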
p53 reactivator: qHTS assay for re-activators of p53 using a Luc reporter; H1299 p53-A138V BP100-luciferase reporter, luminescence, 24 h; Potency, µM (doses to about 92.2 µM), most hits filed as activators; 320,000 compounds, 0.063% hits; AID 504706, 2011; note: nearly all actives have a fitted effect of over 45% in size
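p53-null H1299 cells stably carrying temperature-sensitive p53-A138V and a BP100-luciferase reporter were pinned with compounds (4-point, 1:5 series) and held 24 hrs at 37 deg C. Luminescence was read 10 min after detection reagent.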
RORg inh: qHTS for inhibitors of ROR gamma transcriptional activity | Nuclear receptor ROR-gamma (Mus musculus), P51450 | Drosophila S2 Gal4-RORgamma UAS-luciferase reporter, 20 h | Potency, µM (series often up to 53.6 µM), most hits filed as inhibitors | 310,000 compounds, 5.4% hits; note: nearly all actives have a fitted effect of over 60% in size
Target sequence (P51450 whole entry, looked up, the tested form may be a part): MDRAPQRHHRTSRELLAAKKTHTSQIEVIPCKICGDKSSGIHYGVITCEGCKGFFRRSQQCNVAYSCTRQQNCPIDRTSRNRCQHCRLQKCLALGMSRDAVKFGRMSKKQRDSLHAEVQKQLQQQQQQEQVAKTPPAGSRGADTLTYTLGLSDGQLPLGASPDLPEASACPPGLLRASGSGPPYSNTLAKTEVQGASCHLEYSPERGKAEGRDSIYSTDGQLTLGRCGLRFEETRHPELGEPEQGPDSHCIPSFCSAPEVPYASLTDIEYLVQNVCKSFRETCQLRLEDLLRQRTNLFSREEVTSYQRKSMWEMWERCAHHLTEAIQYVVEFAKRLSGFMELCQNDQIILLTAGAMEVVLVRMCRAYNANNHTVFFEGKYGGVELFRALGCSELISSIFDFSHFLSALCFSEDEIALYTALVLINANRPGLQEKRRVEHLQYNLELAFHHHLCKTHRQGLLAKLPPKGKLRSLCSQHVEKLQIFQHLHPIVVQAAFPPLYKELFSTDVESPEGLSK
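Stable Schneider cell line, Gal4 DNA-binding domain fused to ROR gamma, UAS-luciferase. Cmpd 1 hr RT → CuSO4 700 uM final → 20 hr RT → luciferase reagent 10 min → luminescence.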
BRCA1 expr act: qHTS Assay to Identify Small Molecule Activators of BRCA1 Expression; MCF7-BRCA1-FFLuc reporter, luminescence, 48 h; response scale: scaled: vehicle 0%, 10 µM genistein 100%; Potency, µM (doses to about 46.1 µM), most hits filed as activators; 380,000 compounds, 1.1% hits; note: nearly all actives have a fitted effect of over 80% in size
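MCF7-BRCA1-FFLuc cells, 2000/well in phenol-red-free MEM, attached 2 h then treated 48 h at 37 C. Luciferase luminescence read 15 min after reagent; normalized to genistein maximum activation (10microM) and DMSO, concentration-response fitted.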
Giardia kill: Small Molecules that selectively kill Giardia lamblia: qHTS; Giardia lamblia trophozoite viability; 340,000 compounds, 0.15% hits; activity change, % at 7.66 µM, hits read low; in the data active = activity change below about -80%; inconclusive = between about -30% and that limit;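 note: parasites exposed to compound for two days anaerobically before the ATP read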
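Giardia lamblia trophozoites (100 cells/well) were incubated with compounds for 48 h at 37 deg C under anaerobic conditions. Viability was read as ATP content by one-step luminescence after 15-30 min at room temperature.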
A number is an active result; n = inactive; u = inconclusive; x = not tested or not shown; [ ] = dose if it differs, or a comment. Unless noted, calls come from the whole dose curve; as a rule, active = well fitted curve in the direction sought with a large enough effect; inconclusive = small, poorly fitted or top-dose-only effect, or another doubt; inactive = no such curve, though single readings can be large; an effect the other way counts as inactive or inconclusive.

SMILES	VP16 counter	ELG1 DNA repair	p53 reactivator	RORg inh	BRCA1 expr act	Giardia kill
COc1ccccc1Nc1nc(NCC(C)C)nc(N)c1[N+](=O)[O-]	n	8.2µM	n	n	n	n
CCn1c(SCC(=O)Nc2ccc(Br)cn2)nnc1C1CC1	n	n	n	n	n	n
CCOCCCNC(=O)C1CCN(C(=O)Nc2ccc(Cl)cc2)CC1	n	n	n	n	n	n
COc1ccc(C2=Nc3ccccc3NC(=O)C2N(C(=O)c2ccnc3ccccc23)c2ccccc2)cc1 (stereo not drawn)	x	x	x	x	n	x
Cc1cccc(NC(=O)CCS(=O)(=O)c2ccccc2)c1	n	u	u	n	n	n
O=C(Nc1ccc2oc(-c3ccncc3)nc2c1)c1ccccc1	n[10 µM]	n	n	n	n	n
COc1ccc(-c2c(=O)n(OCc3ccccn3)c3ccccc3[n+]2[O-])cc1OC	n	13µM	n	n	n	n
Cc1cccc(N/N=C2/COC(C)(C)CC2=O)c1	u	u	u	n	7.94µM	n
CCN(CC(=O)Nc1ccccc1C(=O)Nc1ccccc1)Cc1nc2ccccc2c(=O)[nH]1	u	10µM	n	3.5µM	n	n
O=C(Nc1nccs1)c1ccc(-c2ccc(F)c(Cl)c2)o1	u	u	n	7.94µM	n	n
O=C(NNC(=S)Nc1ccc(Cl)cc1Cl)c1ccc(N2CCOCC2)c([N+](=O)[O-])c1	u	n	n	11µM	n	n
O=C(N/N=C/c1cc([N+](=O)[O-])cc(Br)c1O)C12CC3CCC(CC(C3)C1)C2	4µM	23µM	n	5µM	n	n
CC(=O)c1ccccc1OCCCOc1cccc2cccnc12	x	x	x	x	n	n
O=C(NC1CC1)[C@@H]1CSC2c3ccccc3C(=O)N21 (stereo partly drawn)	n	n	n	n	n	n
COc1cccc(/C=C/c2nc(C#N)c(N(C)Cc3ccccc3)o2)c1	x	x	x	x	n	x
CCC(C)N1C(=O)S/C(=C/c2ccc(N3CCOCC3)cc2C)C1=O (stereo not drawn)	n	u	u	n	8.91µM	n
CCOC(=O)c1c(-c2ccccc2)nc2cc(C)ccn12	n	u	n	12.6µM	n	n
CCCCCCCCCCn1c2c(c(=N)c3c1CCC3)CCC2	3.2µM	u	n	8.9µM	n	n
c1ccc(-c2nnnn2-c2ccccc2)cc1	n	n	n	n	n	n
Cc1cc(Nc2ccc(Cl)cc2)n2ncnc2n1	n	n	n	n	n	n
Nc1cc(C2CCCC2)nn1-c1ccccc1	n	u	n	n	10µM	n
CC(C)COc1ccc(Nc2ncnc3ccc(Br)cc23)cc1	x	x	x	x	n	x
CCCn1c(N)c(N(CCOC)C(=O)c2ccc(Cl)c([N+](=O)[O-])c2)c(=O)[nH]c1=O	n	n	n	n	n	n
CCOC(=O)c1ccc(O)cc1	n	x	x	n[10 µM]	x	x
CC1(C)Cc2c(sc3c2c(=N)n(Cc2ccco2)c(=O)n3CC(=O)Nc2ccc(Cl)cc2)CO1	n	21µM	n	n	n	n
SMILES	VP16 counter	ELG1 DNA repair	p53 reactivator	RORg inh	BRCA1 expr act	Giardia kill
CC1(CC(=O)N/N=C/c2ccc(OCc3ccc(Cl)cc3Cl)cc2)OCCCO1	u	u	n	u	n	n
O=C(NN=Cc1cccc(O)c1O)c1ccccc1	x	x	x	x	n	x
COc1cccc(CNC(=O)CCCn2ccc3cc(S(=O)(=O)N4CCCC4)ccc32)c1	n	23.1µM	n	n	n	n
Cc1cc(=O)n2nc(N3CCCC(C(=O)NC4CCCCC4C)C3)sc2n1 (stereo not drawn)	n	n	n	n	n	n
Cc1csc(NC(=S)NC(=O)c2ccccc2)n1	3.2µM	u	u	2µM	n	n
Cc1cccc(NC(=O)c2sc3nc(-c4ccccc4)cn3c2C)n1	n	18µM	n	n	n	n
Cc1noc(C)c1C(=O)Nc1nc(C23CC4CC(CC(C4)C2)C3)cs1	22.4µM	u	n	u	n	n
O=C(O)CN1C(=O)/C(=C/c2ccc(N3CCCCC3)o2)SC1=S	n	n	n	n	n	n
CCOc1ccc(OCCCCn2cnc3ccccc3c2=O)cc1	n	16µM	n	n	n	n
Cc1cccc(NC(=O)Cn2c(=O)n(Cc3ccco3)c(=N)c3c4c(sc32)COC(C)(C)C4)c1	n	u	n	n	n	n
C[C@H](NC(=O)c1[nH]cnc1C(=O)Nc1ccccc1)C(=O)OC(C)(C)C	11µM	u	n	2.8µM	n	n
CC1CCCN(S(=O)(=O)c2ccc(C(=O)Nc3nnc(C4CC4)o3)cc2)C1 (stereo not drawn)	1µM	n	u	0.22µM	n	n
O=S(=O)(NCc1ccccn1)c1ccccn1	n	n	n	11µM	n	n
CCCc1ccc(-c2cc(N)n[nH]2)cc1	n	u	n	n	n	n
S=c1[nH]cnc2scc(-c3ccccc3)c12	0.5µM	n	n	0.5µM	n	n
COc1ccc2c(c1)C(=NNC(=O)c1ccccn1)c1cc(OC)ccc1-2	4µM	u	n	2.8µM	n	n
O=S(=O)(Nc1cc(Sc2cccc3cccnc23)c(O)c2ccccc12)c1ccc(F)cc1	2.5µM	9.2µM	n	1.3µM	n	-98
COc1ccc(C2CC(c3ccc(OC)cc3)n3nc(NS(C)(=O)=O)nc3N2)cc1 (stereo not drawn)	n	n	n	n	n	n
COC(=O)c1ccc(NC(=O)Nc2ccc3c(c2)nc(C)n3C)cc1	n	n	n	n	u	n
Cc1nc(-c2ccccc2)sc1C(=O)NN	11.2µM	n	n	12.6µM	n	n
O=C(NCc1ccco1)c1cccc2c1C(=O)c1ccc(N3CCCC3)cc1S2(=O)=O	x	13µM	n	x	n	n
CCCCCn1c(=S)[nH]c2cc(C(=O)N3CCN(C(=O)OCC)CC3)ccc2c1=O	u	n	n	u	n	n
COc1cccc(C(=O)Nc2ccc3nc4n(c(=O)c3c2)CCCC4)c1	n	u	n	n	n	n
COC(=O)c1c(SC)nc2ccccc2c1OCc1ccccc1C	x	x	x	x	n	x
O=C(NNC(=S)NC1CCCCC1)c1cccc(S(=O)(=O)Nc2ccccc2Cl)c1	u	n	n	4µM	n	n
